According to the supplement of paper PMC7411054:

Tests used:
Experiment in all cases: phenotypically active (imaging signature differs from DMSO and reproducible) at any of 0.3-9 uM (binary (1 = active, 0 = inactive)); higher = active
Settings in all cases: treatment time: 24 h
A549-ACTB-RAB5A = system: A549-ACTB-RAB5A
Summary of the method: (§1)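 Each of fifteen gene-edited A549, HepG2 and WPMY1 reporter lines, marked with BFP for segmentation and GFP and RFP/FusionRed, was treated in four wells at 0.3, 1, 3 or 9 µM for 24 h prior to live imaging. Normalisation of per-well live-cell features used solvent control wells. Deviation needed ≥3 of 4 wells beyond the 95th percentile of control Euclidean distances, and reproducibility needed a median replicate Pearson correlation above the 95th percentile of non-replicates. Both were required for phenotypic activity.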

A549-CANX-COX4 = system: A549-CANX-COX4
Summary of the method: as §1

A549-GM130-SQSTM1 = system: A549-GM130-SQSTM1
Summary of the method: as §1

A549-TP53BP1-CLTA = system: A549-TP53BP1-CLTA
Summary of the method: as §1

A549-TUBA1B-RELA = system: A549-TUBA1B-RELA
Summary of the method: as §1

HepG2-ACTB-RAB5A = system: HepG2-ACTB-RAB5A
Summary of the method: as §1

HepG2-CANX-COX4 = system: HepG2-CANX-COX4
Summary of the method: as §1

HepG2-GM130-SQSTM1 = system: HepG2-GM130-SQSTM1
Summary of the method: as §1

HepG2-TP53BP1-CLTA = system: HepG2-TP53BP1-CLTA
Summary of the method: as §1

HepG2-TUBA1B-RELA = system: HepG2-TUBA1B-RELA
Summary of the method: as §1

WPMY1-ACTB-RAB5A = system: WPMY1-ACTB-RAB5A
Summary of the method: as §1

WPMY1-CANX-COX4 = system: WPMY1-CANX-COX4
Summary of the method: as §1

WPMY1-GM130-SQSTM1 = system: WPMY1-GM130-SQSTM1
Summary of the method: as §1

WPMY1-TP53BP1-CLTA = system: WPMY1-TP53BP1-CLTA
Summary of the method: as §1

WPMY1-TUBA1B-RELA = system: WPMY1-TUBA1B-RELA
Summary of the method: as §1

Measured: phenotypically active

CN1[C@@H](CC(=O)c2ccccc2)CCC[C@H]1C[C@H](O)c1ccccc1 [Lobeline alpha (-) hydrochoride]
inactive: A549-ACTB-RAB5A 0 | A549-CANX-COX4 0 | A549-GM130-SQSTM1 0 | A549-TP53BP1-CLTA 0 | A549-TUBA1B-RELA 0 | HepG2-ACTB-RAB5A 0 | HepG2-CANX-COX4 0 | HepG2-GM130-SQSTM1 0 | HepG2-TP53BP1-CLTA 0 | HepG2-TUBA1B-RELA 0 | WPMY1-ACTB-RAB5A 0 | WPMY1-CANX-COX4 0 | WPMY1-GM130-SQSTM1 0 | WPMY1-TP53BP1-CLTA 0 | WPMY1-TUBA1B-RELA 0

c1ccc2c(c1)CCCC2C1=NCCN1 (stereo not given) [tetrahydrozoline]
inactive: A549-ACTB-RAB5A 0 | A549-CANX-COX4 0 | A549-GM130-SQSTM1 0 | A549-TP53BP1-CLTA 0 | A549-TUBA1B-RELA 0 | HepG2-ACTB-RAB5A 0 | HepG2-CANX-COX4 0 | HepG2-GM130-SQSTM1 0 | HepG2-TP53BP1-CLTA 0 | HepG2-TUBA1B-RELA 0 | WPMY1-ACTB-RAB5A 0 | WPMY1-CANX-COX4 0 | WPMY1-GM130-SQSTM1 0 | WPMY1-TP53BP1-CLTA 0 | WPMY1-TUBA1B-RELA 0

CCCCCCOc1cc2c(cc1N(C)c1ncc(C(=O)O)cn1)C(C)(C)CCC2(C)C
inactive: A549-ACTB-RAB5A 0 | A549-CANX-COX4 0 | A549-GM130-SQSTM1 0 | A549-TP53BP1-CLTA 0 | A549-TUBA1B-RELA 0 | HepG2-ACTB-RAB5A 0 | HepG2-CANX-COX4 0 | HepG2-GM130-SQSTM1 0 | HepG2-TP53BP1-CLTA 0 | HepG2-TUBA1B-RELA 0 | WPMY1-ACTB-RAB5A 0 | WPMY1-CANX-COX4 0 | WPMY1-GM130-SQSTM1 0 | WPMY1-TP53BP1-CLTA 0 | WPMY1-TUBA1B-RELA 0

O=NN(CCCl)C(=O)NCCCl [carmustine]
inactive: A549-ACTB-RAB5A 0 | A549-CANX-COX4 0 | A549-GM130-SQSTM1 0 | A549-TP53BP1-CLTA 0 | A549-TUBA1B-RELA 0 | HepG2-ACTB-RAB5A 0 | HepG2-CANX-COX4 0 | HepG2-GM130-SQSTM1 0 | HepG2-TP53BP1-CLTA 0 | HepG2-TUBA1B-RELA 0 | WPMY1-ACTB-RAB5A 0 | WPMY1-CANX-COX4 0 | WPMY1-GM130-SQSTM1 0 | WPMY1-TP53BP1-CLTA 0 | WPMY1-TUBA1B-RELA 0

CC(C)[C@](O)(c1ccc2cc(OC(F)F)c(OC(F)F)cc2c1)c1c[nH]nn1
inactive: A549-ACTB-RAB5A 0 | A549-CANX-COX4 0 | A549-GM130-SQSTM1 0 | A549-TP53BP1-CLTA 0 | A549-TUBA1B-RELA 0 | HepG2-ACTB-RAB5A 0 | HepG2-CANX-COX4 0 | HepG2-GM130-SQSTM1 0 | HepG2-TP53BP1-CLTA 0 | HepG2-TUBA1B-RELA 0 | WPMY1-ACTB-RAB5A 0 | WPMY1-CANX-COX4 0 | WPMY1-GM130-SQSTM1 0 | WPMY1-TP53BP1-CLTA 0 | WPMY1-TUBA1B-RELA 0

N#Cc1ccccc1OCC(O)CNCCNC(=O)Nc1ccccc1 (stereo not given)
inactive: A549-ACTB-RAB5A 0 | A549-CANX-COX4 0 | A549-GM130-SQSTM1 0 | A549-TP53BP1-CLTA 0 | A549-TUBA1B-RELA 0 | HepG2-ACTB-RAB5A 0 | HepG2-CANX-COX4 0 | HepG2-GM130-SQSTM1 0 | HepG2-TP53BP1-CLTA 0 | HepG2-TUBA1B-RELA 0 | WPMY1-ACTB-RAB5A 0 | WPMY1-CANX-COX4 0 | WPMY1-GM130-SQSTM1 0 | WPMY1-TP53BP1-CLTA 0 | WPMY1-TUBA1B-RELA 0

Cc1c(F)cc(C(=O)NC2CC2)cc1-c1ccc(C(=O)NCC(C)(C)C)cn1 [losmapimod]
inactive: A549-ACTB-RAB5A 0 | A549-CANX-COX4 0 | A549-GM130-SQSTM1 0 | A549-TP53BP1-CLTA 0 | A549-TUBA1B-RELA 0 | HepG2-ACTB-RAB5A 0 | HepG2-CANX-COX4 0 | HepG2-GM130-SQSTM1 0 | HepG2-TP53BP1-CLTA 0 | HepG2-TUBA1B-RELA 0 | WPMY1-ACTB-RAB5A 0 | WPMY1-CANX-COX4 0 | WPMY1-GM130-SQSTM1 0 | WPMY1-TP53BP1-CLTA 0 | WPMY1-TUBA1B-RELA 0

CC(=O)OCC[N+](C)(C)C [acetylcholine]
inactive: A549-ACTB-RAB5A 0 | A549-CANX-COX4 0 | A549-GM130-SQSTM1 0 | A549-TP53BP1-CLTA 0 | A549-TUBA1B-RELA 0 | HepG2-ACTB-RAB5A 0 | HepG2-CANX-COX4 0 | HepG2-GM130-SQSTM1 0 | HepG2-TP53BP1-CLTA 0 | HepG2-TUBA1B-RELA 0 | WPMY1-ACTB-RAB5A 0 | WPMY1-CANX-COX4 0 | WPMY1-GM130-SQSTM1 0 | WPMY1-TP53BP1-CLTA 0 | WPMY1-TUBA1B-RELA 0

NC(=O)OCC(COC(N)=O)c1ccccc1 [felbamate]
inactive: A549-ACTB-RAB5A 0 | A549-CANX-COX4 0 | A549-GM130-SQSTM1 0 | A549-TP53BP1-CLTA 0 | A549-TUBA1B-RELA 0 | HepG2-ACTB-RAB5A 0 | HepG2-CANX-COX4 0 | HepG2-GM130-SQSTM1 0 | HepG2-TP53BP1-CLTA 0 | HepG2-TUBA1B-RELA 0 | WPMY1-ACTB-RAB5A 0 | WPMY1-CANX-COX4 0 | WPMY1-GM130-SQSTM1 0 | WPMY1-TP53BP1-CLTA 0 | WPMY1-TUBA1B-RELA 0

NS(=O)(=O)c1cc2c(cc1Cl)N=CNS2(=O)=O [chlorothiazide]
inactive: A549-ACTB-RAB5A 0 | A549-CANX-COX4 0 | A549-GM130-SQSTM1 0 | A549-TP53BP1-CLTA 0 | A549-TUBA1B-RELA 0 | HepG2-ACTB-RAB5A 0 | HepG2-CANX-COX4 0 | HepG2-GM130-SQSTM1 0 | HepG2-TP53BP1-CLTA 0 | HepG2-TUBA1B-RELA 0 | WPMY1-ACTB-RAB5A 0 | WPMY1-CANX-COX4 0 | WPMY1-GM130-SQSTM1 0 | WPMY1-TP53BP1-CLTA 0 | WPMY1-TUBA1B-RELA 0

C/N=C(\NC#N)NCCSCc1nc[nH]c1C [cimetidine]
inactive: A549-ACTB-RAB5A 0 | A549-CANX-COX4 0 | A549-GM130-SQSTM1 0 | A549-TP53BP1-CLTA 0 | A549-TUBA1B-RELA 0 | HepG2-ACTB-RAB5A 0 | HepG2-CANX-COX4 0 | HepG2-GM130-SQSTM1 0 | HepG2-TP53BP1-CLTA 0 | HepG2-TUBA1B-RELA 0 | WPMY1-ACTB-RAB5A 0 | WPMY1-CANX-COX4 0 | WPMY1-GM130-SQSTM1 0 | WPMY1-TP53BP1-CLTA 0 | WPMY1-TUBA1B-RELA 0

C[C@@H]1C(=O)O[C@H]2C[C@@]34[C@H]5C[C@@H](C(C)(C)C)[C@]36[C@@H](OC(=O)[C@@H]6O)O[C@@]4(C(=O)O5)[C@]21O [Ginkgolide A]
inactive: A549-ACTB-RAB5A 0 | A549-CANX-COX4 0 | A549-GM130-SQSTM1 0 | A549-TP53BP1-CLTA 0 | A549-TUBA1B-RELA 0 | HepG2-ACTB-RAB5A 0 | HepG2-CANX-COX4 0 | HepG2-GM130-SQSTM1 0 | HepG2-TP53BP1-CLTA 0 | HepG2-TUBA1B-RELA 0 | WPMY1-ACTB-RAB5A 0 | WPMY1-CANX-COX4 0 | WPMY1-GM130-SQSTM1 0 | WPMY1-TP53BP1-CLTA 0 | WPMY1-TUBA1B-RELA 0

Cn1cnc([N+](=O)[O-])c1Sc1ncnc2nc[nH]c12 [azathioprine]
inactive: A549-ACTB-RAB5A 0 | A549-CANX-COX4 0 | A549-GM130-SQSTM1 0 | A549-TP53BP1-CLTA 0 | A549-TUBA1B-RELA 0 | HepG2-ACTB-RAB5A 0 | HepG2-CANX-COX4 0 | HepG2-GM130-SQSTM1 0 | HepG2-TP53BP1-CLTA 0 | HepG2-TUBA1B-RELA 0 | WPMY1-ACTB-RAB5A 0 | WPMY1-CANX-COX4 0 | WPMY1-GM130-SQSTM1 0 | WPMY1-TP53BP1-CLTA 0 | WPMY1-TUBA1B-RELA 0

C[N+]1(C)[C@@H]2C[C@@H](OC(=O)C(O)(c3cccs3)c3cccs3)C[C@H]1[C@@H]1O[C@@H]12 [Tiotropium bromide]
inactive: A549-ACTB-RAB5A 0 | A549-CANX-COX4 0 | A549-GM130-SQSTM1 0 | A549-TP53BP1-CLTA 0 | A549-TUBA1B-RELA 0 | HepG2-ACTB-RAB5A 0 | HepG2-CANX-COX4 0 | HepG2-GM130-SQSTM1 0 | HepG2-TP53BP1-CLTA 0 | HepG2-TUBA1B-RELA 0 | WPMY1-ACTB-RAB5A 0 | WPMY1-CANX-COX4 0 | WPMY1-GM130-SQSTM1 0 | WPMY1-TP53BP1-CLTA 0 | WPMY1-TUBA1B-RELA 0
